23 compounds from PubChem BioAssay (NCATS) can be followed below.

A number with no mark means an inactive call. Records with an inconclusive call do not appear. The source made the active and inactive calls. Unless noted, calls follow the shape of the dose curve; as a rule, active = well fitted curve in the direction sought with a large enough effect; inconclusive = small, poorly fitted or top-dose-only effect, or another doubt; inactive = no such curve, though single readings can be large; an effect the other way counts as inactive or inconclusive.

Experiment [1] addresses T1, Hexokinase-4 (Homo sapiens) + Glucokinase regulatory protein (Homo sapiens) (UniProt P35557+Q14397). In words: qHTS assay for inhibitors of recombinant human GCK-GKRP interaction: Diaphorase-coupled assay (AID 743205). Put shortly:
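A kinetic fluorescence read (Ex 525/Em 590 nm, every minute for 30 minutes) tracked resorufin from a G6PDH-diaphorase coupled GCK reaction. It contained 10 nM GST-GCK, 10 nM FLAG-GKRP, 5 mM glucose, 0.4 mM ATP in Hepes pH 7.6. Normalized to with/without-enzyme DMSO controls.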

Experiment [2] addresses T1, Hexokinase-4 (Homo sapiens) + Glucokinase regulatory protein (Homo sapiens). The experiment can be described thus: qHTS assay for inhibitors of recombinant human GCK-GKRP interaction: ADP-Glo assay (AID 743206).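 Also: plate controls were DMSO plus enzyme for no effect and no enzyme for full effect.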 Put shortly: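 Pin-transferred compounds meet a 15 nM GST-GCK/15 nM FLAG-GKRP/2 uM S6P mix (dispense concentrations). ATP is then added to 0.4 mM final with 5 mM glucose, and the reaction runs 60 min at room temperature. ADP is quantified luminescently.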

Experiment [3] has the same target. In words: qHTS assay for inhibitors of recombinant human GCK-GKRP interaction: HTRF assay (AID 743207).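 Also: 0% = DMSO with GCK present and -100% = DMSO wells lacking GCK.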 In short, it runs like this: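 After 60 min equilibration at room temperature with anti-FLAG XL665 and anti-GST antibodies, FRET ratio (665/615 nm, excitation 320 nm) was read. Proteins: GST-GCK and FLAG-GKRP, each 5 nM, plus 2 uM S6P, pH 7.1 buffer; GCK-free wells define minimum signal.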

A short description of experiment [4]: qHTS assay for measurement of the activity of small molecule inhibitors on Zika virus induced Caspase-3 activity in human iPSC derived neural progenitor cells (hNPCs) (AID 1224857). Also: % of control where 0% means no effect; nearly all actives have a fitted effect of over 65% in size. In short, it runs like this:
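In medium with heparin 2 ug/ml and cyclopamine 2 uM, hNPCs (350 cells/well) received compound for one hour and then Zika virus at 2 FFU/cell; caspase activity was measured by Caspase-Glo 3/7 luminescence 6 h post-infection.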

The nature of experiment [5]: qHTS assay for measurement of the activity of small molecule inhibitors on Zika virus induced Caspase-3 activity in human astrocytoma cells (AID 1224859).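 Also: plate controls were ZIKV-infected untreated cells for no effect and uninfected cells for full effect.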 In short, it runs like this:
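A cell-based luminescent caspase-3/7 assay used SNB-19 cells infected with ZIKV (2 FFU/cell) for 6 h following 1 h compound pretreatment.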

Experiment [6] can be described thus: Natriuretic polypeptide receptor (hNpr1) antagonism - Pilot counterscreen GloSensor control cell line (AID 1347045; calls by dose curve; also: series mostly up to about 38 µM; % is scaled to controls: 0 for no effect and ±100 for the full control effect). In short, it runs like this: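 Cells were first seeded and incubated overnight at 37C, then loaded with 2% GloSensor substrate for 2 h. Compounds were added for 30 min at room temperature, followed by a baseline read, 50 uM SNP and a final read after 20 min.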

Experiment [7] deals with Atrial natriuretic peptide receptor 1 (Homo sapiens) (UniProt P16066). In words: Natriuretic polypeptide receptor (hNpr1) antagonism - Pilot screen (AID 1347049; calls by dose curve;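 also: HEK293 cells with hNpr1 and GloSensor cGMP luciferase stimulated by 0.1 nM hNppA; agonist-evoked cGMP luminescence read 20 min after hNppA addition; series mostly up to about 58 µM; % is scaled to controls: 0 for no effect and ±100 for the full control effect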). In short, it runs like this:
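Receptor antagonism read as cGMP-dependent luminescence in hNpr1/pGS-40F HEK293 cells: pre-read after 30 min compound exposure, post-read 20 min after hNppA agonist at 0.1 nM final, all at room temperature, protected from light; A-71915 titration as control.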

Experiment [8] deals with Atrial natriuretic peptide receptor 2 (Homo sapiens) (UniProt P20594). In words: Natriuretic polypeptide receptor (hNpr2) antagonism - Pilot subtype selectivity assay (AID 1347050; calls by dose curve; also: % is scaled to controls: 0 for no effect and ±100 for the full control effect). In short, it runs like this: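 Antagonist mode: compounds (LOPAC1280, seven 1:5 dilutions) added 30 min before 1 nM hNppC stimulation of hNpr2-HEK293 cGMP-sensor cells; luminescence read before and 20 min after agonist at ambient temperature.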
Chain of Atrial natriuretic peptide receptor 2 (Homo sapiens) (P20594 whole entry, looked up): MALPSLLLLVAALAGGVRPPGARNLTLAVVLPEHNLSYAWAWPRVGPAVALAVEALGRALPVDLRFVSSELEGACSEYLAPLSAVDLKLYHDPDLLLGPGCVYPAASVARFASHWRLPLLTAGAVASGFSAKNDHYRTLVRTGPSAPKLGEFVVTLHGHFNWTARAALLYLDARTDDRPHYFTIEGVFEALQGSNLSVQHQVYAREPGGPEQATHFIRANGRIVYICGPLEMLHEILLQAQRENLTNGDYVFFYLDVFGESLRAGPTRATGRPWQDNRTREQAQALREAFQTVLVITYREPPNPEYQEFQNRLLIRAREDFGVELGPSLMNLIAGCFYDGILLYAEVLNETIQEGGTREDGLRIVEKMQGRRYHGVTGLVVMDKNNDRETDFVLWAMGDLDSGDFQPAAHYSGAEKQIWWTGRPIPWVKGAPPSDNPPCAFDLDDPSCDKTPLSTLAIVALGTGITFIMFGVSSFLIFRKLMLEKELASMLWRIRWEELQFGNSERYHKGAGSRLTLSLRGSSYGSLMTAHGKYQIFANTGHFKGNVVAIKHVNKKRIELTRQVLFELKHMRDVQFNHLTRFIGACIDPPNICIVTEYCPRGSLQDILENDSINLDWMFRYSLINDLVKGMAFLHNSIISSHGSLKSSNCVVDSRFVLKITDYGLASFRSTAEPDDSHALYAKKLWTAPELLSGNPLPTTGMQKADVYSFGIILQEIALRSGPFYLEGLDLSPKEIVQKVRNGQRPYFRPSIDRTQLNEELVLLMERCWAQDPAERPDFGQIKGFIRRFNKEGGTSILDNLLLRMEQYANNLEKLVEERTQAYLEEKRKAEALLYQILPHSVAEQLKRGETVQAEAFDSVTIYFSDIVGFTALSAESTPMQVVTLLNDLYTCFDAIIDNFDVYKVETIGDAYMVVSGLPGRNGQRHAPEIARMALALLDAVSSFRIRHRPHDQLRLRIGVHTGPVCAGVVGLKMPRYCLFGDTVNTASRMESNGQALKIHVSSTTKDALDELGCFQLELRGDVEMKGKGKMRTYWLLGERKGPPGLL

A short description of experiment [9]: qHTS Assay for Identifying Gametocytocidal Compounds (AID 743244).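 Also: % is scaled to controls: 0 for no effect and ±100 for the full control effect; actives lower the fluorescent signal which means gametocytes are killed.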 The conditions noted are these: P. falciparum 3D7 stage III-V gametocytes, alamarBlue, 72 h; max response: stronger effect = lower value. In short, it runs like this: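 In this qHTS viability screen, late-stage 3D7 gametocytes are incubated with compound for 72 h, then with alamarBlue for 24 h; reduced resorufin fluorescence marks killing.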

A short description of experiment [10]: P-glycoprotein substrates identified in KB-3-1 adenocarcinoma cell line, qHTS therapeutic library screen (AID 1346986). Also: % is scaled to controls: 0 for no effect and ±100 for the full control effect; nearly all actives have a fitted effect of over 60% in size. Put shortly:
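Viability read by CellTiter-Glo after 72 h compound exposure in dose-response of KB-3-1 and KB-8-5-11 (P-gp-high) cells. Hits needed AC50 < 10 uM, >50% maximum response and curve class -1.1 to -2.4. Cherry-picks retested ± tariquidar, including pcDNA/MDR-19 HEK-293 pair.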

A short description of experiment [11]: P-glycoprotein substrates identified in KB-8-5-11 adenocarcinoma cell line, qHTS therapeutic library screen (AID 1346987). Also: nearly all actives have a fitted effect of over 65% in size. Also: potency is read from the fitted curve at half-maximal effect. In short, it runs like this: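 Luminescence from CellTiter-Glo, read 5 min after addition, quantified survival of KB-8-5-11 (P-gp-overexpressing) cells exposed to compounds for 72 h. AC50 was derived from concentration-response curves.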

T1 sequence (P35557 whole entry, looked up): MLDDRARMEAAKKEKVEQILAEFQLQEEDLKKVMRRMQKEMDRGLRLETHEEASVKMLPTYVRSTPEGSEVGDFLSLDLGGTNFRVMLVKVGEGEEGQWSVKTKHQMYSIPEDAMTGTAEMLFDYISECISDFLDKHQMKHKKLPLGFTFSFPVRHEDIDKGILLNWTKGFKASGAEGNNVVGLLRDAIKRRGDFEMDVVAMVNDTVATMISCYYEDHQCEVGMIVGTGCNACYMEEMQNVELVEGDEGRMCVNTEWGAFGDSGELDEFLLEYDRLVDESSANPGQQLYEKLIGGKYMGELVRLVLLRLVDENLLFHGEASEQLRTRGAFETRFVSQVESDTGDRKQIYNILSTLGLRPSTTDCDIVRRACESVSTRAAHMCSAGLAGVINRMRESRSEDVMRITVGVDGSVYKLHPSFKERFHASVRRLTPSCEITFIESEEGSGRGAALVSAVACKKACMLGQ
T1 sequence (Q14397 whole entry, looked up): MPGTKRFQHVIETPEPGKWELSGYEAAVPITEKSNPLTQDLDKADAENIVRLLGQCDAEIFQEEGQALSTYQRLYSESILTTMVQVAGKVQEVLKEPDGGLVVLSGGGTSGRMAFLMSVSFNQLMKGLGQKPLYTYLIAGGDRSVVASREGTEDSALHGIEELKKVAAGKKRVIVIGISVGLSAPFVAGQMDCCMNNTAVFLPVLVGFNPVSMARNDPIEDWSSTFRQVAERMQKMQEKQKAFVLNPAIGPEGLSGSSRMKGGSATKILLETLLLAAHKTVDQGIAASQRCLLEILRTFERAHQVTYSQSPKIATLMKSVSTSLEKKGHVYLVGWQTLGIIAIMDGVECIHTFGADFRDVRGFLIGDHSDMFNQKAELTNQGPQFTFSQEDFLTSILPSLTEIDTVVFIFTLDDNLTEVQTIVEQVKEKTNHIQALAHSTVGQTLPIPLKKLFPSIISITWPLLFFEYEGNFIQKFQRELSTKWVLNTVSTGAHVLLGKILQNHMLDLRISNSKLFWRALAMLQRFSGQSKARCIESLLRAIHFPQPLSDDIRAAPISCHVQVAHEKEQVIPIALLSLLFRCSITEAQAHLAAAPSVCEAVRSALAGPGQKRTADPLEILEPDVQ
Chain of Atrial natriuretic peptide receptor 1 (Homo sapiens) (P16066 whole entry, looked up): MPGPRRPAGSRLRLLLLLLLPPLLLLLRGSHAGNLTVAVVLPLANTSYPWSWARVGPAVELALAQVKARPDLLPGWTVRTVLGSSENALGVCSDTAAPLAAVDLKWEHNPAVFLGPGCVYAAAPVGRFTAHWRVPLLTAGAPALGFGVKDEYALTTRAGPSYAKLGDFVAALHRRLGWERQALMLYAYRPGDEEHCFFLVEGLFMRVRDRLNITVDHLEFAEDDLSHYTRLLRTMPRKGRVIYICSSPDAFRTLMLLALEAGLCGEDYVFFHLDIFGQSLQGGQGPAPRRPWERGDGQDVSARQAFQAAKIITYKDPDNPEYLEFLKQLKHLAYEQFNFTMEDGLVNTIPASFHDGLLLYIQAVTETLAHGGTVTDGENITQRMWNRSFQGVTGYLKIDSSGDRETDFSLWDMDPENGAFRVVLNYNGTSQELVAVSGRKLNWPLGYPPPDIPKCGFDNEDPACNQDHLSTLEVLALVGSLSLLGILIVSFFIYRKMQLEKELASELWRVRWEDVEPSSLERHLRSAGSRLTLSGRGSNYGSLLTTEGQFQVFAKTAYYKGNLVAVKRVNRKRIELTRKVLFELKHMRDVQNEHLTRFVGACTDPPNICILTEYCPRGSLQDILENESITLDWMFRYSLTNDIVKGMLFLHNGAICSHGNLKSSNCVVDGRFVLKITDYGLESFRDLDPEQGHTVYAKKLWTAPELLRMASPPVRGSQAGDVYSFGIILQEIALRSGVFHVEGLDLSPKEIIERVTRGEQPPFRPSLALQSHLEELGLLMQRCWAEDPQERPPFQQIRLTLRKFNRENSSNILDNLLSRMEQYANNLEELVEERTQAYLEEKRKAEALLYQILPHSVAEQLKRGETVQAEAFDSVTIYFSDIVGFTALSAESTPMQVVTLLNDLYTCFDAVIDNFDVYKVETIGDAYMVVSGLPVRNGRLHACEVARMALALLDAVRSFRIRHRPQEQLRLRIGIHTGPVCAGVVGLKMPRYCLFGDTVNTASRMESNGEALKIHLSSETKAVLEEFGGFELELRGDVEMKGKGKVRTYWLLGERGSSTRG

As for `CC(=O)O[C@H]1CC2(C)[C@@H](C[C@@H](O)[C@H]3[C@@]4(C)CC[C@@H](O)[C@@H](C)[C@@H]4CC[C@@]32C)C1=C(CCC=C(C)C)C(=O)O` (stereo partly drawn), the Potency result in experiment [1], in experiment [2], in experiment [3], in experiment [4], in experiment [5] and in experiment [6] was “inactive” throughout. Further, the Potency result in experiment [7] and in experiment [8] was “inactive” each time.
On to `Nc1ccc(-c2nc3ccc(-c4nc5ccc(N)cc5[nH]4)cc3[nH]2)cc1`, for which the Potency result in experiment [1], in [2], in experiment [4], in experiment [5], in [6] and in experiment [7] was “inactive” in each case. Also, the Potency result in experiment [8] is “inactive”.
Take `N[C@@H](Cc1c[nH]c2ccccc12)C(=O)O`: the Potency entry in experiment [1], in experiment [2], in [3], in [4], in experiment [5] and in experiment [6] was “inactive” each time. Moreover, the Potency entry in [7] and in experiment [8] was “inactive” in each case.
On to `C=CCN1CCc2cc(O)c(O)cc2C(c2ccccc2)C1` (stereo not drawn), for which the Potency entry in [1], in [2], in experiment [3], in experiment [4], in experiment [5] and in experiment [6] was “inactive” each time. The Potency result in experiment [7] and in experiment [8] was “inactive” each time.
Consider `CC(C)NCC(O)COc1ccc(CC(N)=O)cc1` (stereo not drawn), for which the Potency result in experiment [1], in experiment [2], in experiment [3], in experiment [4], in [5] and in [6] was “inactive” each time. The Potency result in experiment [7] and in experiment [8] was “inactive” in each case.
Take `CCN(c1nc(N)c(C(=O)N=C(N)N)nc1Cl)C(C)C`: the Potency entry in [1], in [2], in [3], in experiment [4], in experiment [5] and in experiment [6] was “inactive” throughout. The Potency entry in experiment [7] and in experiment [8] was “inactive” in each case.
As to `N#C/C(=C\c1ccc(O)c(O)c1)C(=O)NCCCNC(=O)/C(C#N)=C/c1ccc(O)c(O)c1`, the Potency result in experiment [2], in experiment [3], in [4], in [5], in experiment [10] and in experiment [11] was “inactive” throughout. Moreover, the Potency entry in experiment [6] is “inactive”. Moreover, the max response in [9] is 5.33%.
`CN(C)S(=O)(=O)c1ccc2c(c1)/C(=C/c1cc3c([nH]1)CCCC3)C(=O)N2`: the Potency entry in experiment [1], in experiment [2], in experiment [4] and in experiment [5] was “inactive” in each case. In addition, the Potency in experiment [11] was 6.51 µM (active).
Take `CC(=O)NCCc1c[nH]c2ccc(O)cc12`: the Potency entry in [1], in [2], in experiment [3], in experiment [4], in [5] and in experiment [10] was “inactive” throughout. For the same compound, the Potency result in experiment [11], in [6] and in experiment [8] was “inactive” throughout. Also, in experiment [9], the max response was 28.4%.
Turning to `Nc1ncnc2c1ncn2C1CCCC1`, the Potency result in experiment [1], in [2], in experiment [3], in experiment [4], in experiment [5] and in [6] was “inactive” in each case. The Potency result in experiment [7] and in [8] was “inactive” throughout.
For `NCC(O)c1ccc(O)c(O)c1` (stereo not drawn), the Potency entry in experiment [1], in experiment [2], in experiment [4], in [5], in [6] and in experiment [7] was “inactive” in each case. In [8], the Potency result is “inactive”.
Turning to `C#CC(N)CCC(=O)O` (stereo not drawn), the Potency result in experiment [1], in experiment [2], in experiment [3], in experiment [4], in [5] and in experiment [6] was “inactive” throughout. For the same compound, the Potency result in [7] and in experiment [8] was “inactive” in each case.
Regarding `COc1cc(CC(=O)O)ccc1O`, the Potency entry in [1], in experiment [2], in experiment [3], in experiment [4], in experiment [5] and in experiment [6] was “inactive” each time. Besides, the Potency entry in [7] and in [8] was “inactive” throughout.
Regarding `N=C(N)c1ccc(OCCCCCOc2ccc(C(=N)N)cc2)cc1` (tested in a mixture with another compound), the Potency result in [1], in experiment [2], in experiment [3], in experiment [4], in experiment [5] and in [6] was “inactive” in each case. In addition, the Potency entry in experiment [7] and in experiment [8] was “inactive” each time.
Take `O=c1[nH]ccc2c(O)cccc12`: the Potency result in experiment [1], in [2], in experiment [3], in experiment [4], in [5] and in [6] was “inactive” throughout. Further, the Potency result in experiment [7] and in experiment [8] was “inactive” in each case. In addition, in experiment [9], the max response is 22.6%.
For `O=C(O)Cc1c[nH]c2ccc(O)cc12`, the Potency result in experiment [1], in [2], in experiment [3], in [4], in experiment [5] and in experiment [6] was “inactive” each time. The Potency result in [7] and in experiment [8] was “inactive” throughout. Further, the max response in experiment [9] was -2.34%.
In the case of `O=C(O)c1cccnc1C(=O)O`, the Potency entry in experiment [1], in experiment [2], in [3], in [4], in experiment [5] and in [6] was “inactive” in each case. In addition, the Potency entry in experiment [7] and in experiment [8] was “inactive” each time. The max response in experiment [9] was 4.44%.
Turning to `CCCn1c(=O)c(C)cn2nc(N)nc12`, the Potency entry in experiment [1], in experiment [2], in [3], in experiment [4], in experiment [5] and in [6] was “inactive” in each case. Further, the Potency entry in [7] and in experiment [8] was “inactive” in each case. Moreover, in experiment [9], the max response is -2.34%.
As for `COc1ccccc1N1CCN(CCN(C(=O)c2ccc(F)cc2)c2ccccn2)CC1`, the Potency result in experiment [1], in experiment [2], in experiment [3], in experiment [4], in experiment [5] and in [6] was “inactive” in each case. The Potency result in [7] and in experiment [8] was “inactive” each time. The max response in [9] is 23.7%.
As to `CCCN(CCc1ccccc1)C1CCc2c(O)cccc2C1` (stereo not drawn), the Potency result in experiment [1], in [2], in [3], in [4], in experiment [5] and in experiment [6] was “inactive” throughout. Also, the Potency result in experiment [7] and in [8] was “inactive” in each case.
Turning to `CC(=O)/C(C)=N/O`, the Potency result in experiment [1], in experiment [2], in experiment [3], in [4], in experiment [5] and in experiment [6] was “inactive” each time. Further, the Potency result in experiment [7] and in experiment [8] was “inactive” throughout.
`CC(C)C[C@H](NC(=O)[C@H](O)[C@H](N)Cc1ccccc1)C(=O)O`: the Potency entry in [1], in experiment [2], in [3], in experiment [4], in [5] and in experiment [6] was “inactive” each time. The Potency entry in experiment [7] and in experiment [8] was “inactive” throughout. Moreover, the max response in experiment [9] is 2.38%.
Consider `Cn1cc(C(F)(F)F)nc1-c1ccc(OCC(O)CNCCOc2ccc(O)c(C(N)=O)c2)cc1` (stereo not drawn), for which the Potency result in experiment [1], in experiment [2], in [3], in experiment [4], in [5] and in experiment [6] was “inactive” each time. Also, the Potency entry in [7] and in experiment [8] was “inactive” throughout. The max response in experiment [9] was 26.1%.
